According to PMC4336329 (PLoS ONE, 2015):
The campaign covered roughly 310,000 compounds. About 14,000 (4.5%) showed an effect of 50% or more. Effects have a minus sign here. What follows is part of a selection rich in strong results, with near analogues and random picks from the rest.

What follows are molecules tested against human ether-à-go-go-related gene (hERG) potassium channel (human, UniProt Q12809) (assay: primary screen, population patch clamp on CHO cells stably expressing hERG; higher = less effect of the substance).
Chain of human ether-à-go-go-related gene (hERG) potassium channel (Q12809 whole entry, looked up): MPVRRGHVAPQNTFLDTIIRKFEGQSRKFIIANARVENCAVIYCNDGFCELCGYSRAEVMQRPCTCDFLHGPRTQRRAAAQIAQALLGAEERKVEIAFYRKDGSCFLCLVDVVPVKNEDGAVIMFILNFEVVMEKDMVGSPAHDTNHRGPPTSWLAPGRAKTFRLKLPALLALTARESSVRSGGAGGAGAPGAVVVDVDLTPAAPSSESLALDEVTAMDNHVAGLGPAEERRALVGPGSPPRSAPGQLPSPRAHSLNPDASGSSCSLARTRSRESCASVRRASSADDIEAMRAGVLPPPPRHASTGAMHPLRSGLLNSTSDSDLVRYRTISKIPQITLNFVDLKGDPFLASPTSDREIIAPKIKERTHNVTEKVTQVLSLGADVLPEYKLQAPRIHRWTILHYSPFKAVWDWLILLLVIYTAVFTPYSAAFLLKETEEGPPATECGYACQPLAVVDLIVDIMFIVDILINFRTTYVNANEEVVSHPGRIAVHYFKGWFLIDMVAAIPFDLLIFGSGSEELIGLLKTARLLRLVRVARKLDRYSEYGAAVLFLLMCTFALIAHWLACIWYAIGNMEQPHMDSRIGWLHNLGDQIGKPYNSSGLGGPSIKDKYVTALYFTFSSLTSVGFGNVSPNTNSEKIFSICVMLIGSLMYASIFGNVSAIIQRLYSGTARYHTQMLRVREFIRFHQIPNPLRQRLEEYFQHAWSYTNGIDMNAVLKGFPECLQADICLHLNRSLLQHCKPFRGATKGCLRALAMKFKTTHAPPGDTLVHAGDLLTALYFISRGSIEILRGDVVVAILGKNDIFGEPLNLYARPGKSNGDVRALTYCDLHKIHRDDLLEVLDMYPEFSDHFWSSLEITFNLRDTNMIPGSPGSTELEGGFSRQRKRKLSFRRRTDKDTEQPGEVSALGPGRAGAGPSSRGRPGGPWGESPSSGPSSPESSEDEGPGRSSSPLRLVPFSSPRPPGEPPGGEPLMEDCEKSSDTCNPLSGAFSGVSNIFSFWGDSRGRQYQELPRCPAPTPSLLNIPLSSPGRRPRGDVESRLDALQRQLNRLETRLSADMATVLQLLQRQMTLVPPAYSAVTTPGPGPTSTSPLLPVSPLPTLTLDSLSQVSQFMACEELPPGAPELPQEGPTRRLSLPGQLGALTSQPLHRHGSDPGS
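Further: peak tail current of the secondary pulse compared with the same well before compound.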

Row | SMILES | hERG current change (%, negative = inhibition) at 10uM
1 | COc1ccc(-n2nnnc2/C=C\Nc2ccc(C)cc2)cc1 | 16%
2 | CCN(CC)CCN(C(=O)CCS(=O)(=O)c1ccccc1)c1nc2cc3c(cc2s1)OCO3.Cl | -20.6%
3 | Cn1c(CCNC(=O)c2ccco2)nc2cc(NS(=O)(=O)c3ccc(Cl)cc3)ccc21 | -65.2%
4 | O=C(COC(=O)c1cc[n+]([O-])cc1)Nc1ccc(Cl)cc1[N+](=O)[O-] | 15.6%
5 | CCCCCCCC1=CC2=CC(=O)C(C)(OC(C)=O)C(=O)C2=CN1CCc1ccccc1 (centres unmarked) | -62.3%
6 | COc1ccc(-n2c(=O)n(Cc3ccccc3)c(=O)c3[nH]cnc32)cc1 | -17.1%
7 | C=C(Br)Cn1c(CCCC)nc2ccccc21 | -21.6%
8 | COc1cc(C(=O)N(CCc2ccccc2)C2=CC3CCC(C2)N3C)cc(OC)c1OC.Cl.O (centres unmarked) | -29.2%
9 | CCOc1cccc2sc(N(CCN(C)C)C(=O)c3ccc(Br)s3)nc12.Cl | -30.3%
10 | CCS(=O)(=O)c1ccc(-c2cccc(NC(=O)COc3ccccc3)c2)nn1 | 6.57%
11 | CCc1ccc2c(COC(=O)C3CSC4(C)CCC(=O)N34)cc(=O)oc2c1 (centres unmarked) | -61.1%
12 | CC(=O)Nc1ccc(C(=O)N/C(=C/c2ccccc2)C(=O)N2CCCCC2)cc1 | 4.57%
13 | COc1ccc2[nH]c(=O)c(CN(CCc3ccccc3)Cc3nnnn3CC3CCCO3)cc2c1 (centres unmarked) | -53.4%
14 | CNC(=O)OCCc1n(C)cc[n+]1C.[I-] | 13.9%
15 | Cc1nn(Cc2ccccc2)c(C)c1NC(=O)c1cccs1 | 14%
16 | N#CCCN(CC(=O)O)S(=O)(=O)c1ccccc1 | 5.74%
17 | O=C(Nc1ccc(O)cc1)C1CCCO1 (centres unmarked) | 16.4%
18 | CC1CC(C)CN(C(=O)c2ccc3nc[nH]c3c2)C1 (centres unmarked) | 4.05%
19 | Cc1noc(C)c1S(=O)(=O)N1CCCC(C(=O)NCc2ccccn2)C1 (centres unmarked) | 3.78%
20 | Cc1ccc(N(C(=O)c2snc(C(N)=O)c2N)C(C(=O)NCC2CCCO2)c2c[nH]c3ccccc23)cc1 (centres unmarked) | -6.36%
21 | CC1(C)CCC(=O)N2CC[C@H]3C[C@H](OC(=O)Nc4ccc5c(c4)OCO5)C[C@@H]1[C@H]32 | -0.41%
22 | CCC1CCCCN1C(=O)c1ccc2c(c1)C(=O)N(c1ccc(C)cc1)C2=O (centres unmarked) | -8.83%

Row | SMILES | hERG current change (%, negative = inhibition) at 10uM
23 | O=C(c1ccc(F)cc1)N1CCN(c2cc(=O)[nH]nc2-c2ccccc2)CC1 | -4.51%
24 | COc1cc(C(=S)N2CCOCC2)ccc1OC(=O)c1cc([N+](=O)[O-])cc([N+](=O)[O-])c1 | 0.943%
25 | O=C(COC(=O)CNC(=O)c1ccccc1F)Nc1ncc(Cl)cc1Cl | -3.8%
26 | Cc1cc(C)cc(OCC(=O)Nc2ccccc2N2CCCCC2)c1 | -0.491%
27 | O=C(Cn1c(N2CCN(C/C=C/c3ccccc3)CC2)nc2ccccc21)c1ccccc1 | -51.2%
28 | ONC(=Nc1ccccc1)c1ccccc1Cl | 2.37%
29 | Nc1nnc(-c2ccccc2)c(-c2ccccc2)n1 | -10.7%
30 | COc1ccc(C(=O)Nc2cc([N+](=O)[O-])ccc2N2CCN(C)CC2)cc1 | -30.3%
31 | COc1ccc(C(=O)NCCNc2ccc([N+](=O)[O-])cc2)cc1 | -40.9%
32 | CCN1C(=O)/C(=C/c2cc(C)n(C)c2C)SC1=Nc1ccc(OC)cc1 | 9.24%
33 | O=C1CN(C(=O)/C=C/c2ccc(Cl)cc2)c2ccccc2N1 | -75.2%
34 | O=C(c1cc2cc(Br)ccc2[nH]1)N1CCc2ccccc21 | 14%
35 | C=C(C)Cn1c(N2CC(C)CC(C)C2)nc2c1c(=O)[nH]c(=O)n2C (centres unmarked) | 2.46%
36 | O=C(CNC(=O)c1cccnc1)N/N=C/c1cccnc1 | 8.4%
37 | COc1ccc(-n2nc(C(=O)NCC(=O)NCCCN3CCCCCC3)c3ccccc3c2=O)cc1Cl | -56%
38 | C(=N\N(c1ccccc1)c1ccccc1)/c1ccc2c(c1)OCO2 | 4.28%
39 | O=C(C1=C[C@@H](c2coc3ccccc3c2=O)C[C@@H](OCc2ccc(CO)cc2)O1)N1CCN(Cc2ccccc2)CC1 | -48%
40 | COC(=O)C1=C(C)OC(N)=C(C#N)C1c1cc2cccc(C)c2nc1Cl (centres unmarked) | -5.39%
41 | CCOc1ccc2oc(C(=O)NCc3nc4ccccc4[nH]3)c(C)c2c1 | 10.3%
42 | N#Cc1ccc(CSc2nnc(-c3cccs3)n2-c2ccccc2)cc1 | -72.7%
43 | Cc1c(C)c2ccc(OC(C)C(=O)NC3CCN(Cc4ccccc4)CC3)cc2oc1=O (centres unmarked) | -54.2%
44 | O=C(NCCc1ccccc1)C1CCC(=O)N(Cc2ccc(Cl)cc2)C1 (centres unmarked) | -20.5%
